Screening results: PubChem BioAssay, National Center for Advancing Translational Sciences (NCATS)
In the library only some 2.2% were active in any assay of this set; here they are far more common.
Mito fusion act: qHTS Assay for Small Molecule Inhibitors of Mitochondrial Division or Activators of Mitochondrial Fusion. S. cerevisiae fusion-defective mutant growth rescue, CellTiterGlo 48 h. Potency, µM (doses to about 46.1 µM), without a hit: at the top dose growth rescue (activation), actives largely listed as activators. 0.23% of 320,000 active; also: % of control where 0% means no effect; nearly all actives have a fitted effect of over 45% in size
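Compounds are tested for their ability to restore growth of mitochondrial fusion-defective yeast strains at non-permissive 37C in YPEG medium over 48 hours. Viability is quantified by luciferase luminescence.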
FUS yeast rescue: qHTS for Suppressors of FUS Proteinopathy: Primary screen using FUS-linked yeast assay; 0.24% of 390,000 active; AID 1347120, 2019; S. cerevisiae FUS-expressing, growth rescue, OD600, 24 h; Potency, µM (series often up to 76.6 µM), most hits filed as activators;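 also: plate controls were DMSO vehicle for no effect and reference control for full effect; nearly all actives have a fitted effect of over 55% in size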
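Quantitative HTS measuring growth restoration of FUS-toxic yeast. Galactose-induced cells (OD 0.005) were exposed 24hr at 30C to compounds at several concentrations, then absorbance at 600 nm was recorded.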
TDP-43 yeast inh: qHTS of TDP-43 Inhibitors. Potency, µM (top dose mostly 46.1 µM), for the others: top-dose growth rescue (activation), most hits filed as activators. 1.8% of 410,000 active. TDP-43 expressing yeast growth rescue, BacTiter-Glo, 24 h; also: % of control where 0% means no effect; nearly all actives have a fitted effect of over 50% in size
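In this qHTS, compounds that restore growth of yeast expressing TDP-43 appear as activators. Cells (OD600=0.02, galactose medium, raffinose-pregrown) are incubated with compound 24 hr at 30 deg C and growth is quantified by BacTiter-Glo.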
Abeta rescue: qHTS for compounds that reverse cellular toxicity of Amyloid beta (A-beta) peptide in yeast: Primary Screen. yeast expressing A-beta42, growth rescue, OD600, 48 h; response scale: 0% DMSO, 100% iron-clioquinol control. Potency, µM (series often up to 46.1 µM), most hits filed as activators. 0.063% of 410,000 active; also: nearly all actives have a fitted effect of over 55% in size
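Yeast A-beta toxicity model in growth medium with pinned compounds, 48 h at 30 C; growth read as absorbance at 600 nm. Normalized to FeCl3/clioquinol equimolar mix (positive) and DMSO (negative).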
aSyn yeast inh: qHTS of alpha-syn Inhibitors | Yeast expressing alpha-synuclein, growth rescue, BacTiter-Glo, 24 h | Potency, µM (titrated, usually from 46.1 µM), for the others: at the highest dose growth rescue (activation), usual class: activators | 0.14% of 370,000 active; also: % of control where 0% means no effect; nearly all actives have a fitted effect of over 65% in size
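Galactose-induced alpha-syn yeast (OD600=0.02, raffinose-pregrown) + pinned cpd, 24 hr, 30 deg C; growth by BacTiter-Glo luminescence. Growth restoration scores as activation.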
An asterisk follows results filed as active; [ ] = dose if it differs, or a comment. Calls follow the shape of the dose curve; as a rule, active = well fitted curve in the direction sought with a large enough effect; inconclusive = small, poorly fitted or top-dose-only effect, or another doubt; inactive = no such curve, though single readings can be large; an effect the other way counts as inactive or inconclusive. Potency is read from the fitted curve at half-maximal effect.

How did Cc1ccc(C(C)C)c(OCC(=O)Nc2cccc(NC(=O)c3ccco3)c2)c1 do in these assays?
FUS yeast rescue: inactive; TDP-43 yeast inh: 20µM*; Abeta rescue: inactive

How did NC1=C(Br)C(=O)c2ncccc2C1=O do in these assays?
TDP-43 yeast inh: 11µM*; Abeta rescue: inactive; aSyn yeast inh: -6%

What do the screens show for `Cc1ccc(-c2nc(Cn3c(SCc4ccc(F)cc4)nc4cccnc43)c(C)o2)cc1`?
FUS yeast rescue: inactive; TDP-43 yeast inh: 26%; Abeta rescue: inactive

How did CCOc1ccc(/C=C/c2nc3ccccc3n2S(=O)(=O)c2cccc(Cl)c2)cc1 do in these assays?
FUS yeast rescue: inactive; TDP-43 yeast inh: -71%; Abeta rescue: inactive

What do the screens show for `COc1ccc(C(=O)/C=C/c2ccc3c(c2)OCCO3)cc1`?
Mito fusion act: -10%; FUS yeast rescue: inactive; TDP-43 yeast inh: 20µM*; Abeta rescue: inactive; aSyn yeast inh: 0%

How did O=C(COc1ccccc1)Nc1nc(-c2cccnc2)cs1 do in these assays?
Mito fusion act: 4%; FUS yeast rescue: inconclusive; TDP-43 yeast inh: 10µM*; Abeta rescue: inactive; aSyn yeast inh: -8%

Results for Cc1ccccc1NC(=S)c1nc2ccccc2[nH]1 ?
Mito fusion act: 10%; FUS yeast rescue: inactive; TDP-43 yeast inh: 18µM*; Abeta rescue: inconclusive; aSyn yeast inh: 15%

How did COc1cccc(NC(=O)N2CCc3nc(NCc4cccc(Oc5ccccc5)c4)ncc3C2)c1 do in these assays?
FUS yeast rescue: inconclusive; TDP-43 yeast inh: 21%; Abeta rescue: inactive; aSyn yeast inh: inconclusive

Results for C/C(=N\OC(=O)NC1CCCCC1)c1sc(-c2ccccc2)nc1C ?
Mito fusion act: -25%; FUS yeast rescue: inactive; TDP-43 yeast inh: 20µM*; Abeta rescue: inactive

What do the screens show for `CCOC(=O)CCS(=O)(=O)c1nc(-c2ccccc2)cc(C(F)(F)F)n1`?
Mito fusion act: -26%; TDP-43 yeast inh: 16µM*; Abeta rescue: inactive; aSyn yeast inh: -6%

How did CC(C)c1cc(-c2cc(C(=O)NCc3ccccc3)on2)nc(NCC2CC2)n1 do in these assays?
Mito fusion act: -109%; FUS yeast rescue: inactive; TDP-43 yeast inh: 16µM*; Abeta rescue: inactive; aSyn yeast inh: inconclusive

How did Clc1ccc(N2COC3c4cccc5cccc(c45)C32)cc1 (stereo not given) do in these assays?
Mito fusion act: 14%; FUS yeast rescue: inactive; TDP-43 yeast inh: 10µM*; Abeta rescue: inactive; aSyn yeast inh: 13%

How did N#Cc1ccc(OS(=O)(=O)c2ccc(-c3ccon3)s2)cc1 do in these assays?
Mito fusion act: -1%; FUS yeast rescue: inactive; TDP-43 yeast inh: 13µM*; Abeta rescue: inactive; aSyn yeast inh: 7%

What do the screens show for `O=c1c(Cl)c(Cl)cnn1Cc1ccc(F)cc1`?
Mito fusion act: -5%; FUS yeast rescue: inactive; TDP-43 yeast inh: 20µM*; Abeta rescue: inactive; aSyn yeast inh: 1%

What do the screens show for `COc1ccc(-c2oc3c(c2C#CC2(O)CCCCC2)C(OC(C)=O)CCC3)cc1` (stereo not given)?
FUS yeast rescue: inconclusive; TDP-43 yeast inh: 20µM*; Abeta rescue: inactive; aSyn yeast inh: 20%

How did O=C(Nc1ccc(Oc2ccccc2)cc1)C1CCN(c2nnc(-n3cccc3)s2)CC1 do in these assays?
FUS yeast rescue: inactive

What do the screens show for `CC1CCN(c2nc(Cl)nc(Nc3ccc([N+](=O)[O-])cc3)n2)CC1`?
Mito fusion act: inconclusive; TDP-43 yeast inh: 20µM*; Abeta rescue: inactive; aSyn yeast inh: 8%

What do the screens show for `CC1=C(C(=O)N(C)C)CC(CC(=O)NCc2cccc3ccccc23)C(=O)N1Cc1ccc(C(C)(C)C)cc1` (stereo not given)?
FUS yeast rescue: inconclusive; TDP-43 yeast inh: 0%; Abeta rescue: inactive; aSyn yeast inh: 6%

What do the screens show for `Cc1ccc(C2(C)NC(=O)N(CC(=O)N3CCc4ccccc43)C2=O)cc1` (stereo not given)?
FUS yeast rescue: inactive; TDP-43 yeast inh: -24%; Abeta rescue: inactive; aSyn yeast inh: -4%

How did c1ccc(CNc2ncnc3nc(N4CCOCC4)[nH]c23)cc1 do in these assays?
aSyn yeast inh: 14%

What do the screens show for `CC(C)CNC(=O)OCc1cn(Cc2ccc(C(F)(F)F)cc2)nn1`?
FUS yeast rescue: inactive

Results for Cc1ccc(N=c2ssnc2Cl)cc1 ?
Mito fusion act: 1%; FUS yeast rescue: inactive; TDP-43 yeast inh: -93%; Abeta rescue: inactive; aSyn yeast inh: -72%

What do the screens show for `CCOc1ccc(C(c2c(O)cc(C)n(CCOC)c2=O)N2CCC(C)CC2)cc1` (stereo not given)?
FUS yeast rescue: inactive; TDP-43 yeast inh: 16%; Abeta rescue: inactive

What do the screens show for `Fc1ccc(-c2noc3ncnc(N4CCCCC4)c23)cc1`?
FUS yeast rescue: inactive; TDP-43 yeast inh: 16%; Abeta rescue: inactive

What do the screens show for `CC(=O)Nc1ccc(C2=CC(=O)C[C@H](c3ccc(Cl)cc3)C2)cc1`?
Mito fusion act: inconclusive; FUS yeast rescue: inconclusive; TDP-43 yeast inh: 35µM*; Abeta rescue: inactive; aSyn yeast inh: 2%

How did CCSc1ncc(Cl)c(C(=O)N2CCN(c3ccccc3OC)CC2)n1 do in these assays?
FUS yeast rescue: inactive; TDP-43 yeast inh: 35µM*; Abeta rescue: inactive

How did CC(=O)c1sc(N/N=C\c2cccc(Br)c2)nc1C do in these assays?
Mito fusion act: inconclusive; FUS yeast rescue: inconclusive; TDP-43 yeast inh: 18µM*; Abeta rescue: inactive; aSyn yeast inh: -11%

Results for O=C(c1cc(F)cc(F)c1)N1CCCC(c2nc(-c3cccs3)no2)C1 (stereo not given) ?
FUS yeast rescue: inactive

Results for Clc1ccc(-c2nc3ccc(Cl)cn3c2Cc2ccccc2)cc1 ?
FUS yeast rescue: inactive; TDP-43 yeast inh: 20µM*; Abeta rescue: inactive; aSyn yeast inh: 25%

How did Cc1ccc(Cl)cc1C1=CC(=O)C[C@H](c2ccc(F)cc2)C1 do in these assays?
Mito fusion act: inconclusive; FUS yeast rescue: inactive; TDP-43 yeast inh: inconclusive; Abeta rescue: inactive; aSyn yeast inh: 3%

Results for Cc1ccc(N2C(=O)C3C4C=CC(CNC(=S)Nc5ccc(Cl)cc5)(O4)C3C2=O)cc1 (stereo not given) ?
Mito fusion act: 5%; TDP-43 yeast inh: 14µM*; Abeta rescue: inactive; aSyn yeast inh: -35%
